Data as given in the supplement of paper PMC8699584.
Structures can show the parent of a compound that is named as a salt. ± gives the standard deviation of the averaged measurements.

Key:
Molm13 = test: cell viability relative to DMSO control (bortezomib = 0%); higher = less growth inhibition; conditions: 10 nM; 72 h
How it was run: (§1)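 In duplicate runs, a library of 679 approved and investigational compounds in 384-well plates received acute myeloid leukemia cells at 1000 cells per well in 50 µL, with each compound at a single 10 nM dose for 72 h. CellTiter-Glo luminescence, read on an EnVision reader, served as the viability measure. Each plate was normalized by linear regression between DMSO-treated cells (100%) and positive-control-treated cells (0%).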

Mv4-11 = test: as above; conditions: 10 nM; 72 h
How it was run: as §1

Row | Compound | cell viability (Molm13) [%] | cell viability (Mv4-11) [%]
1 | C[C@H]1Oc2cc(cnc2N)-c2c(nn(C)c2C#N)CN(C)C(=O)c2ccc(F)cc21 | 115 ± 8.8 | 112 ± 19
2 | C=CC(=O)Nc1cccc(Nc2nc(Nc3ccc(N4CCN(C(C)=O)CC4)cc3OC)ncc2C(F)(F)F)c1 [Rociletinib (CO-1686, AVL-301)] | 108 ± 10 | 110 ± 1.6
3 | COc1ccc2cc1Oc1ccc(cc1)C[C@H]1c3cc(c(OC)cc3CCN1C)Oc1c(O)c(OC)cc3c1[C@H](C2)N(C)CC3 [(+)-Fangchinoline] | 116 ± 13 | 114 ± 1.3
4 | Cc1cc(F)c(Nc2ncnc3cc(OCc4ccccc4)ccc23)cc1O | 103 ± 1.4 | 118 ± 11
5 | COc1cc(/C=C(\C#N)C(N)=O)cc(CSc2nc3ccccc3s2)c1O | 112 ± 4.3 | 93.1 ± 5.8
6 | CCOC(=O)c1cnc2ccc(-c3cncc(NS(=O)(=O)c4ccccc4)c3)cn12 | 99.7 ± 8.9 | 103 ± 14
7 | C=C(C)[C@@H]1CC[C@]2(C)CC[C@]3(C)[C@H](CC[C@@H]4[C@@]5(C)CC[C@H](O)C(C)(C)[C@@H]5CC[C@]43C)[C@@H]12 [Lupeol] | 101 ± 9.8 | 94.9 ± 1.2
8 | Nc1nccc(-c2c(-c3ccc(F)cc3)ncn2C2CCCCC2)n1 | 96.6 ± 18 | 114.4 ± 0.84
9 | N#Cc1ccc2[nH]c(O)c(-c3ccc(CN4CCOCC4)cn3)c2c1 | 112 ± 0.85 | 106 ± 5.3
10 | Cc1ccc(S(=O)(=O)/C=C/C#N)cc1 | 87.5 ± 24 | 98.8 ± 3.1
11 | Cc1ccc(CNc2ncnc3ccc(-c4ccc(CO)o4)cc23)o1 | 118 ± 2 | 107 ± 12
12 | O=C1NC(=O)[C@@H](c2cn3c4c(cccc24)CCC3)[C@@H]1c1c[nH]c2ccccc12 [Tivantinib (ARQ 197)] | 105 ± 3.9 | 115 ± 11
13 | CCN1CCN(Cc2ccc(-c3cc4c(N[C@H](C)c5ccccc5)ncnc4[nH]3)cc2)CC1 | 100 ± 17 | 109 ± 18
14 | CNC(=O)c1cc(Oc2ccc(NC(=O)Nc3cc(C(C)(C)C)nn3-c3ccc4ncccc4c3)c(F)c2)ccn1 [DCC-2036 (Rebastinib)] | 95.7 ± 1.2 | 107 ± 7.3
15 | CNc1nc(Nc2cn(C(C)(C)C#N)nc2C)ncc1C(F)(F)F | 109 ± 2.8 | 117 ± 11
16 | C=CCc1ccc(O)c(-c2ccc(O)c(CC=C)c2)c1 [Honokiol] | 105 ± 5.5 | 112 ± 14
17 | CC(C)CCN1c2nc(Nc3cc(F)c(O)c(F)c3)ncc2N(C)C(=O)C1C (stereo unspecified) | 100 ± 14 | 114 ± 6.3

Row | Compound | cell viability (Molm13) [%] | cell viability (Mv4-11) [%]
18 | C[C@@H]1COCCN1c1cc(C2([S@](C)(=N)=O)CC2)nc(-c2cc[nH]c3nccc2-3)n1 | 114 ± 7.9 | 115 ± 3.4
19 | CCCCNc1ncc(C(=O)NCc2ccc(-n3ccnc3)cc2)c(NC2CCC(O)CC2)n1 (stereo unspecified) | 103 ± 5.1 | 115.2 ± 0.28
20 | CC1(C)CC[C@]2(C(=O)O)CC[C@]3(C)C(=CC[C@@H]4[C@@]5(C)CC[C@H](O[C@@H]6O[C@H](C(=O)O)[C@@H](O)[C@H](O[C@@H]7OC[C@@H](O)[C@H](O)[C@H]7O)[C@H]6O)C(C)(C)[C@@H]5CC[C@]43C)[C@@H]2C1 [Momordin Ic] | 87.4 ± 13 | 106 ± 5
21 | Nc1nccc(Oc2ccc(NC(=O)c3c[nH]cc(-c4ccc(F)cc4)c3=O)cc2F)c1Cl | 60.9 ± 5.7 | 83.1 ± 3.7
22 | O=C(COc1ccc(Cl)cc1)NC1CCC(NC(=O)COc2ccc(Cl)cc2)CC1 (stereo unspecified) | 109 ± 1.8 | 111 ± 14
23 | Cc1cc(C(C)Nc2ccccc2)c2nc(N3CCOCC3)cc(=O)n2c1 (stereo unspecified) | 106 ± 18 | 100 ± 3.8
24 | Cc1ccc(-c2csc3ncnc(SCCC(=O)O)c23)cc1 | 108 ± 3.3 | 117 ± 10
25 | OCCn1cc(-c2cnc3nnn(Cc4ccc5ncccc5c4)c3n2)cn1 | 120 ± 24 | 112 ± 8.7
26 | O=[N+]([O-])c1ccc(-c2nc(-c3ccc(F)cc3)c(-c3ccncc3)[nH]2)cc1 | 99.9 ± 5.5 | 101 ± 5.5
27 | CNC(=O)c1c(C)oc2cc(Oc3ncnc4cc(OC)c(OC)cc34)ccc12 [Fruquintinib] | 103 ± 25 | 106 ± 2.8
28 | Cn1cc(C2=C(c3cccc(N)c3)C(=O)NC2=O)c2ccccc21 | 114.2 ± 0.55 | 113 ± 3.2
29 | CN1CC(O)C2=C/C(=N/NC(N)=O)C(=O)C=C21 (stereo unspecified) [Carbazochrome] | 93.7 ± 20 | 107 ± 9.7
30 | O=C(NCCCNc1nc(Nc2cccc(CN3CCOCC3)c2)ncc1C1CC1)C1CCC1 | 86.2 ± 18 | 106 ± 28
31 | CC(C)N(CCC(=O)c1ccc2ccccc2c1)Cc1ccccc1 | 96.8 ± 7 | 111 ± 1.4
32 | COc1cc(Nc2ncc(F)c(Nc3ccc4c(n3)NC(=O)C(C)(C)O4)n2)cc(OC)c1OC | 105 ± 3.9 | 99.7 ± 6.4
33 | O=S(=O)(c1cccc2cnccc12)N1CCCNCC1 [Fasudil (HA-1077) hydrochloride] | 91.5 ± 1.8 | 104 ± 5
